# Reference: PubChem BioAssay (NCATS)
# Inconclusive results are not listed. A call without a number means that no potency is given here. Activity calls are given as the source filed them. Calls follow the shape of the dose curve; as a rule, active = well fitted inhibition curve with a large enough effect; inconclusive = small, poorly fitted or top-dose-only effect; inactive = flat fitted curve, though single readings scatter.
# Molecular target: Glutathione peroxidase 1 (Homo sapiens) (UniProt P07203)
# Assay: Primary qHTS Assay for Inhibitors of Recombinant Selenoprotein Glutathione Peroxidase 1 (GPX1) (AID 1845191); also: nearly all actives have a fitted effect of over 65% in size
# Details: recombinant GPX1, GR-coupled NADPH fluorescence, 15 min; series mostly up to 48.8 µM
# In short: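 10 nM GPX1 + cpd, 30 min RT; start w/ 1 mM GSH, 0.5 mM cumene hydroperoxide, 0.5 mM NADPH, 100 nM GR, 0.01% BSA; buffer 50 mM Tris-HCl pH 7.5, 2 mM EDTA, 150 mM NaCl; Fl 340/450, 0 & 15 min.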
# Chain of Glutathione peroxidase 1 (Homo sapiens) (P07203 whole entry, looked up): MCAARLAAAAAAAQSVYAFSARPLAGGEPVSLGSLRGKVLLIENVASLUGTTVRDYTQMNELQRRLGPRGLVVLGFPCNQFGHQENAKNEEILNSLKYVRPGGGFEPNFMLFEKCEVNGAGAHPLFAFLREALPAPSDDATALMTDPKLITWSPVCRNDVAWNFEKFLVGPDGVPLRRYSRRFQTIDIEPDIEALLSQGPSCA
row,SMILES,Potency
1,O=C(OCCO)c1ccccc1O,inactive
2,C=C1CC2C3CCC4=CC(=O)C=C[C@]4(C)[C@@]3(F)[C@@H](O)C[C@]2(C)[C@@]1(O)C(=O)COC(C)=O (stereo partly drawn),inactive
3,CCN(CC)CCOC(=O)c1ccc(N)cc1Cl,inactive
4,Nc1c(CC(=O)O)cccc1C(=O)c1ccccc1,inactive
5,C/C(=C(/CCO)SSCC1CCCO1)N(C=O)Cc1cnc(C)nc1N (stereo not drawn),inactive
6,Cc1[nH]cnc1C[C@H]1CCc2c(C)c3ccccc3n2C1=O,inactive
7,CCN1CCCC1CNC(=O)c1cc(S(=O)(=O)CC)ccc1OC (stereo not drawn),inactive
8,O=S(O)CNc1ccc(S(=O)(=O)c2ccc(NCS(=O)O)cc2)cc1,inactive
9,CCCCOC(=O)C(=O)Nc1cccc(-c2nn[nH]n2)c1,inactive
10,CC(=O)O[C@H]1C[C@@H]2CC[C@@H]3[C@H](CC[C@@]4(C)[C@H]3C[C@H](N3CC[N+](C)(C)CC3)[C@@H]4OC(C)=O)[C@@]2(C)C[C@@H]1N1CC[N+](C)(C)CC1,inactive
11,Cc1c(N)nc(C(CC(N)=O)NCC(N)C(N)=O)nc1C(=O)NC(C(=O)NC(C)C(O)C(C)C(=O)NC(C(=O)NCCc1nc(-c2nc(C(=O)NCCCN[C@@H](C)c3ccccc3)cs2)cs1)C(C)O)C(O[C@@H]1O[C@@H](CO)[C@@H](O)[C@H](O)[C@@H]1O[C@H]1O[C@H](CO)[C@@H](O)[C@H](OC(N)=O)[C@@H]1O)c1cnc[nH]1 (stereo partly drawn),inactive
12,CN[C@@H]1CCc2[nH]c3ccc(C(N)=O)cc3c2C1,inactive
13,NC(=O)c1cnc(N[C@@H]2CCCC[C@@H]2N)nc1Nc1cccc(-n2nccn2)c1,inactive
